An excerpt weighted towards active compounds, which were near 28% of everything screened.
CYP2C19 inh – inhibitors of human CYP2C19; CYP2C19 Supersomes, luciferin-H EGE luminescence, 30 min; inhibition, % at 5 µM; 21% of 96,000 active;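 active = CYP2C19 inhibition above a set limit at 5 µM in the primary screen, cut at about 50% in these data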
CYP2C19 act – activators of human cytochrome P450 2C19; P33261; recombinant CYP2C19, luciferin-H EGE luminescence; active compounds read high; 0 = fully inhibited enzyme, 1 = untreated enzyme; activation factor at 5 µM; 96,000 tested, under 10 active;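 active = activation factor of at least 2 at 5 µM in the primary screen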
CD11b adhes inh – inhibitors of human CD11b/CD18 binding to fibrinogen. inhibition, % at 10 µM. P05107+P11215. 0.54% of 93,000 active. K562 CD11b/CD18 adhesion to fibrinogen, ATPlite luminescence; Mn2+ added to activate the integrin;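 active = primary inhibition of 50% or more at 10 µM, then 40% or more on retest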
Target sequence (P05107 whole entry, looked up, other chains not shown): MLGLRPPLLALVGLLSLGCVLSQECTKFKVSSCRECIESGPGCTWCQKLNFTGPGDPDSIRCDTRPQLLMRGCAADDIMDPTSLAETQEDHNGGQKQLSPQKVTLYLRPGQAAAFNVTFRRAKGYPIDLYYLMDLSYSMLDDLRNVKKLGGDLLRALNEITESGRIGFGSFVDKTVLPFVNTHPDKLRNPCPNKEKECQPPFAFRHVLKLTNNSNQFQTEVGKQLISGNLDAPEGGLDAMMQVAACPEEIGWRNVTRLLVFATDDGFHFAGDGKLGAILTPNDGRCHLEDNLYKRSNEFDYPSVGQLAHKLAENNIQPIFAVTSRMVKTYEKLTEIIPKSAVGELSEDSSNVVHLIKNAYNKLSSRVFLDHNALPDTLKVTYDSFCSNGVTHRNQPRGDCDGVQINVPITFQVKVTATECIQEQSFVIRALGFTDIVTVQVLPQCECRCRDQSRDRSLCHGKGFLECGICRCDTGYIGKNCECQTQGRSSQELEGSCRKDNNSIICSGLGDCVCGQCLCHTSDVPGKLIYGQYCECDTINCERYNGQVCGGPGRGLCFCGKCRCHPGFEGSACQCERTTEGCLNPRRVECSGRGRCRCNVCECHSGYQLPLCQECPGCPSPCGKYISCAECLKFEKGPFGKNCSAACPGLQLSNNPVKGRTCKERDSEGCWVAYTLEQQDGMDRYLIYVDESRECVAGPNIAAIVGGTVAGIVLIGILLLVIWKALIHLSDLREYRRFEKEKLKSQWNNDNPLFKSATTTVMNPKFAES
CYP2C9 activ – activators of human CYP2C9; activation factor at 5 µM; P11712; recombinant CYP2C9, luciferin-H conversion, luminescence; active compounds read high; factor 1 = untreated enzyme, 0 = blocked; 1.4% of 96,000 active; AID 1024;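 active = activation factor of 2 or more for CYP2C9 at a 5 µM dose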
Mac1 fbg enh – CD11b/CD18-fibrinogen binding enhancement. P05107+P11215. K562 CD11b/CD18 adhesion to fibrinogen, ATPlite luminescence. activation, % at 10 µM. 0.07% of 93,000 active;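 active = 10 µM primary screen giving 50% or more activity, confirmed by 40% or more on retest at that dose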
CYP2C9 inhib – human CYP2C9 inhibition. inhibition, % at 5 µM. P11712. 20% of 96,000 active. CYP2C9 Supersomes, luciferin-H conversion, luminescence;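 active = blocking of liver enzyme CYP2C9 beyond about 50% at 5 µM, limit read from the data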
Hits are given with their value; n = inactive; x = not tested or not shown.

SMILES | CYP2C19 inh | CYP2C19 act | CD11b adhes inh | CYP2C9 activ | Mac1 fbg enh | CYP2C9 inhib
CCOC(=O)c1sc(NC(=O)COC(=O)CNC(=O)C2CCCCC2)c(C(=O)OCC)c1C | x | x | n | x | n | x
CCn1c(Cc2ccccc2)nnc1SCC(=O)Nc1nc(C)c(C)s1 | n | n | n | n | n | n
COc1ccc(CCNc2c(N)n(Cc3ccccc3)c(=O)[nH]c2=O)cc1OC | n | n | n | n | n | n
O=C(O)C1CCCN1S(=O)(=O)c1ccc(Br)s1 (stereo unspecified) (tested in a mixture with another compound) | 59.0 | n | n | n | n | n
CC(C)Cc1ccc(C(C)C(=O)OCC(=O)c2c[nH]c3ccccc23)cc1 (stereo unspecified) | n | n | n | n | n | n
Fc1ccccc1CSc1nnnn1-c1ccc2c(c1)OCO2 | 92 | n | n | n | n | n
Cc1ccc(S(=O)(=O)N(CC(=O)N/N=C/c2cccc(Cl)c2)c2cccc3cccnc23)cc1 | n | n | n | n | n | n
COc1ccc(-n2c(SCC(=O)Nc3nccs3)nc3c(c2=O)SC(C)C3)cc1 (stereo unspecified) | n | n | n | n | n | n
CCc1cccc(CC)c1NC(=S)NCC(c1cccnc1)N1CCOCC1 (stereo unspecified) | x | x | n | x | n | x
CCCCCn1c(Sc2nc3ccccc3s2)nc2c1c(=O)[nH]c(=O)n2C | n | n | n | n | n | 51.0
O=C(NCCc1cccs1)C12CN(Cc3ccccc3)CC1C(c1cccc([N+](=O)[O-])c1)=NO2 (stereo unspecified) | n | n | n | n | n | 73
COc1cc([N+](=O)[O-])ccc1NC(=O)C[n+]1ccccc1 | x | x | n | x | n | x
Cc1csc(NC(=O)CSc2nnc(-c3ccc(S(=O)(=O)N4CCCC4)cc3)o2)n1 | n | n | n | n | n | 61
CN1CCN(c2ccccc2NC(=O)c2ccc(OCc3ccccc3)cc2)CC1 | n | n | n | n | n | n
Cc1ccc(C(=O)c2cc3ccccc3o2)cc1 | n | n | x | n | x | n
Cc1ccc(CNC(=O)c2oc3ccc(S(=O)(=O)N4CCC5(CC4)OCCO5)cc3c2C)cc1 | n | n | n | n | n | 65.2
CCOC(=O)c1cnc2c(C)c(C)ccc2c1Nc1ccc(S(=O)(=O)Nc2ncccn2)cc1 | x | x | n | x | n | x
CCOC(=O)c1ccc(Nc2nc(-c3cccnc3)nc3ccccc23)cc1 | 66 | n | n | n | n | 79
COc1ccc(C(=O)Nc2ccc(C(=O)Nc3nccs3)cc2)cc1[N+](=O)[O-] | x | x | n | x | n | x
Cc1csc(NC(=O)CSc2nnc3ncccn23)n1 | n | n | n | n | n | n
COc1cccc(NC(=O)CSc2nncn2N)c1 | n | n | n | n | n | n
CCCNS(=O)(=O)c1ccc(NC(=O)c2ccccn2)cc1 | 57.1 | n | n | n | n | 85.3
CCOc1ccc(NC(=O)CN(C)c2ccc(S(=O)(=O)N(C(C)C)C(C)C)cn2)cc1OCC | n | n | n | n | n | 56.6
COc1ccc(C2=C(O)C(C)N(c3ccccc3)C2=N)cc1OC (stereo unspecified) | n | n | n | n | n | n
CC(C)NCCOCCOc1ccccc1F | n | n | n | n | n | n
SMILES | CYP2C19 inh | CYP2C19 act | CD11b adhes inh | CYP2C9 activ | Mac1 fbg enh | CYP2C9 inhib
COc1cc(CCC(=O)OCC(=O)Nc2c(C)cccc2C(C)C)cc(OC)c1OC | x | x | n | x | n | x
Clc1ccc(OCc2nc(-c3ccncc3)no2)c(Cl)c1 | 95.7 | n | n | n | n | 94.6
O=S(=O)(c1ccc(Oc2ccc(Br)cc2)cc1)N1CCOCC1 | 75.4 | n | n | n | n | 64.1
CC(Oc1ccc(Cl)cc1Cl)c1nc(-c2ccc(NC(=O)c3ccco3)cc2)no1 (stereo unspecified) | n | n | n | n | n | 53.6
Cc1c(Cl)c([N+](=O)[O-])nn1CC(=O)NC(C)C1CC2CCC1C2 (stereo unspecified) | 59 | n | n | n | n | n
COc1ccccc1N1CCN(S(=O)(=O)c2cccs2)CC1 | n | n | n | n | n | 83
COc1ccc(C(C(=O)NC2CCCCC2)N(C(=O)c2sc(C)nc2C)c2ccccc2C)cc1 (stereo unspecified) | n | n | x | n | x | n
O=S(=O)(Nc1ccc(F)cc1)c1ccc(NC(=S)Nc2ccccc2)cc1 | 57 | n | n | n | n | 86
CCc1ccc(N2C(=O)CC(NNc3nc4ccccc4s3)C2=O)cc1 (stereo unspecified) | x | x | n | x | n | x
COc1ccc(/C=C2\SC(=O)N(CCNC(=O)Cn3cnnn3)C2=O)cc1 | 54 | n | n | n | n | 70
Cc1ccc(-c2nnc(CSc3nnc(COc4ccccc4)n3-c3ccc(C)cc3)o2)cc1 | n | n | n | n | n | 70.7
CCN(CC)CCOC(=O)C1c2ccccc2Oc2ccccc21 | n | n | n | n | n | n
COc1cccc(-c2nc(N3CCN(c4ccccc4)CC3)c3ccccc3n2)c1O | n | n | x | n | x | 55.1
COc1ccc(OC)c(S(=O)(=O)N(C)CC(=O)N2CCN(c3cccc(Cl)c3)CC2)c1 | 85 | n | n | n | n | 92
Cc1c(C(=O)N2CCC(C)CC2)sc2ncnc(N3CCN(c4ccccc4)CC3)c12 | 65.9 | n | n | n | n | 94.8
COc1ccc(N2C(=O)CCC(C(=O)N3CCOCC3)C2c2ccc(F)cc2)cc1 (stereo unspecified) | n | n | n | n | n | n
O=C(Nc1ccccc1Cl)c1ccccc1Oc1ccc(C(F)(F)F)cc1[N+](=O)[O-] | 73 | n | x | n | x | 88
CCOC(=O)CC1C(=O)NCCN1Cc1cccc(OC)c1 (stereo unspecified) | n | n | n | n | n | 75
Cc1cccc(C)c1NC(=O)CSCC(=O)c1ccc(O)c(O)c1 | n | n | n | n | n | n
CN1CCN(C(c2ccc(F)cc2)c2nnnn2Cc2cccs2)CC1 (stereo unspecified) | n | n | n | n | n | n
N#Cc1nc(COc2ccccc2)oc1N1CCCCCC1 | n | n | n | n | n | n
COc1ccc(CN(C(=O)CNC(=O)c2ccco2)C(C(=O)NC2CCCC2)c2ccco2)cc1 (stereo unspecified) | 62 | n | n | n | n | 62
CCN1/C(=C2\SC(=S)N(Cc3ccccc3)C2=O)Sc2ccccc21 | x | x | n | x | n | x
Cc1ccc2[nH]cc(CCNC(=O)Nc3ccccc3)c2c1 | 97 | n | n | n | n | 54
Cn1c(C(=O)O)c(CC(=O)Nc2ccc(F)cc2F)c2ccccc21 | 78 | n | n | n | n | 95
SMILES | CYP2C19 inh | CYP2C19 act | CD11b adhes inh | CYP2C9 activ | Mac1 fbg enh | CYP2C9 inhib
C/C=C/CSc1nc2c(c(=O)[nH]c(=O)n2C)n1Cc1ccc(C)cc1 | n | n | n | n | n | n
COc1cccc(NC(=O)Cn2c(SCC(=O)N3CCOCC3)nc3ccccc32)c1 | 71 | n | n | n | n | 80
CCC(CC)C(=O)OCC(=O)NC12CC3CC(CC(C3)C1)C2 | 94 | n | n | n | n | n
O=c1oc2cc(O)ccc2c2ccccc12 | n | n | n | 2.2 | n | n
COc1ccc(C2SCC(=O)N2CCCN(C)C)cc1 (stereo unspecified) | n | n | n | n | n | n
Cc1cc(C)c2c(n1)nn1c(C)c(CCC(=O)NCc3ccco3)c(C)nc21 | n | n | n | n | n | n
O=C(Nc1ccc(Cc2ccncc2)cc1)C1CC1 | 84 | n | n | n | n | 89
